# Assay results: the supplement of paper PMC8728848
# About 410 targets per protein were measured; listed, in parts, are those with the strongest signals and a random draw of the rest.
# Experiments:
# Experiment in all cases: glycan array binding signal (z-score within array); higher = stronger binding
# Settings in all cases: glycan notation: IUPAC condensed, linker removed
# [1] = target: Fuc(a1-2)Gal(b1-3)GalNAc(a1-3)[Fuc(a1-2)]Gal(b1-4)Glc
# Procedure, shortened: (§1)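 Arrays were curated from the Consortium for Functional Glycomics database, 3228 in total, and kept only where the protein sequence was available. Binding is expressed as a within-array Z-score. This score was averaged across arrays of the same protein sequence at different concentrations or buffers and across linkers, and negative values can be read as non-binding.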
# [2] = target: Fuc(a1-2)Gal(b1-3)[Fuc(a1-4)]GlcNAc
# Procedure, shortened: as §1
# [3] = target: Fuc(a1-2)[Gal(a1-3)]Gal(b1-3)GlcNAc(b1-2)Man(a1-3)[Fuc(a1-2)[Gal(a1-3)]Gal(b1-3)GlcNAc(b1-2)Man(a1-6)]Man(b1-4)GlcNAc(b1-4)[Fuc(a1-6)]GlcNAc
# Procedure, shortened: as §1
# [4] = target: Fuc(a1-2)[Gal(a1-3)]Gal(b1-3)GlcNAc(b1-6)GalNAc
# Procedure, shortened: as §1
# [5] = target: Fuc(a1-2)[Gal(a1-3)]Gal(b1-4)GlcNAc(b1-3)[Fuc(a1-2)[Gal(a1-3)]Gal(b1-4)GlcNAc(b1-6)]GalNAc
# Procedure, shortened: as §1
# [6] = target: Fuc(a1-2)[Gal(a1-3)]Gal(b1-4)[Fuc(a1-3)]GlcNAc(b1-3)GalNAc
# Procedure, shortened: as §1
# [7] = target: Fuc(a1-2)[GalNAc(a1-3)]Gal(b1-3)GlcNAc(b1-6)GalNAc
# Procedure, shortened: as §1
# [8] = target: Fuc(a1-2)[GalNAc(a1-3)]Gal(b1-4)[Fuc(a1-3)]GlcNAc(b1-3)GalNAc
# Procedure, shortened: as §1
# Fuc(a1-3)GlcNAc = target: Fuc(a1-3)GlcNAc
# Procedure, shortened: as §1
# [9] = target: Fuc(a1-3)[Gal(b1-4)]GlcNAc(b1-2)Man
# Procedure, shortened: as §1
# [10] = target: Fuc(a1-3)[Gal(b1-4)]GlcNAc(b1-3)Gal(b1-3)[Fuc(a1-4)]GlcNAc
# Procedure, shortened: as §1
# Fuc(a1-4)GlcNAc = target: Fuc(a1-4)GlcNAc
# Procedure, shortened: as §1
# [11] = target: Gal(a1-4)Gal(b1-3)GlcNAc(b1-2)Man(a1-3)[Gal(a1-4)Gal(b1-3)GlcNAc(b1-2)Man(a1-6)]Man(b1-4)GlcNAc(b1-4)GlcNAc
# Procedure, shortened: as §1
# [12] = target: Gal(a1-4)Gal(b1-4)GlcNAc(b1-3)Gal(b1-4)Glc
# Procedure, shortened: as §1
# [13] = target: Gal(b1-3)GalNAc(b1-4)[Neu5Ac(a2-3)]Gal(b1-4)Glc
# Procedure, shortened: as §1
# [14] = target: Gal(b1-3)GlcNAc(b1-2)Man(a1-3)[Gal(b1-3)GlcNAc(b1-2)Man(a1-6)]Man(b1-4)GlcNAc(b1-4)[Fuc(a1-6)]GlcNAc
# Procedure, shortened: as §1
# [15] = target: Gal(b1-3)[Fuc(a1-4)]GlcNAc(b1-2)Man
# Procedure, shortened: as §1
# [16] = target: Gal(b1-4)GalNAc(b1-3)[Fuc(a1-2)]Gal(b1-4)GlcNAc
# Procedure, shortened: as §1
# [17] = target: Gal(b1-4)GlcNAc(b1-2)[Gal(b1-4)GlcNAc(b1-6)]Man(a1-6)[GlcNAc(b1-4)][Gal(b1-4)GlcNAc(b1-2)[Gal(b1-4)GlcNAc(b1-4)]Man(a1-3)]Man(b1-4)GlcNAc(b1-4)[Fuc(a1-6)]GlcNAc
# Procedure, shortened: as §1
# [18] = target: Gal(b1-4)GlcNAc(b1-3)Gal(b1-4)GlcNAc(b1-3)Gal(b1-4)GlcNAc(b1-2)Man(a1-3)[Gal(b1-4)GlcNAc(b1-3)Gal(b1-4)GlcNAc(b1-3)Gal(b1-4)GlcNAc(b1-2)Man(a1-6)]Man(b1-4)GlcNAc(b1-4)[Fuc(a1-6)]GlcNAc
# Procedure, shortened: as §1
# [19] = target: Gal(b1-4)GlcNAc(b1-3)Gal(b1-4)GlcNAc(b1-3)Gal(b1-4)GlcNAc(b1-3)Gal(b1-4)GlcNAc(b1-2)Man(a1-3)[Gal(b1-4)GlcNAc(b1-3)Gal(b1-4)GlcNAc(b1-3)Gal(b1-4)GlcNAc(b1-3)Gal(b1-4)GlcNAc(b1-2)Man(a1-6)]Man(b1-4)GlcNAc(b1-4)[Fuc(a1-6)]GlcNAc
# Procedure, shortened: as §1
# [20] = target: Gal(b1-4)GlcNAc(b1-6)GalNAc
# Procedure, shortened: as §1
# Gal3S(b1-3)GlcNAc = target: Gal3S(b1-3)GlcNAc
# Procedure, shortened: as §1
# [21] = target: Gal3S(b1-4)[Fuc(a1-3)]Glc6S
# Procedure, shortened: as §1
# GalNAc(a1-3)Gal = target: GalNAc(a1-3)Gal
# Procedure, shortened: as §1
# GalNAc(b1-3)GlcNAc = target: GalNAc(b1-3)GlcNAc
# Procedure, shortened: as §1
# GalNAc(b1-4)GlcNAc = target: GalNAc(b1-4)GlcNAc
# Procedure, shortened: as §1
# GalNAc4S6S(b1-4)GlcNAc = target: GalNAc4S6S(b1-4)GlcNAc
# Procedure, shortened: as §1
# [22] = target: Glc(a1-6)Glc(a1-6)Glc(a1-6)Glc
# Procedure, shortened: as §1
binder,measurement,setting,value
AidA (Burkholderia cenocepacia) (protein) MSRVTDVLVSFDTETILKKYPNPSKNPAAPTLIDWRYVYMVTNQDNVISGQAGGELDLKAQVGDLIRWRETSLSLGFENQVVFYKFIGNVGNDLISTPTPRVAEASIPVPNTSKPEVPTCQKVANYYWSSECLKVGRVTYHFQFQIIDRNCQSQGCFSWDPFISIHN,glycan array binding signal (z-score),[1],-0.374
same,glycan array binding signal (z-score),[2],-0.268
same,glycan array binding signal (z-score),[3],1.35
same,glycan array binding signal (z-score),[4],0.594
same,glycan array binding signal (z-score),[5],0.451
same,glycan array binding signal (z-score),[6],-0.44
same,glycan array binding signal (z-score),[7],1.7
same,glycan array binding signal (z-score),[8],19.7
same,glycan array binding signal (z-score),Fuc(a1-3)GlcNAc,-0.017
same,glycan array binding signal (z-score),[9],0.556
same,glycan array binding signal (z-score),[10],-0.459
same,glycan array binding signal (z-score),Fuc(a1-4)GlcNAc,3.1
same,glycan array binding signal (z-score),[11],0.346
same,glycan array binding signal (z-score),[12],-0.277
same,glycan array binding signal (z-score),[13],0.172
same,glycan array binding signal (z-score),[14],-0.149
same,glycan array binding signal (z-score),[15],-0.108
same,glycan array binding signal (z-score),[16],-0.557
same,glycan array binding signal (z-score),[17],-0.272
same,glycan array binding signal (z-score),[18],1.44
same,glycan array binding signal (z-score),[19],0.416
same,glycan array binding signal (z-score),[20],-0.507
same,glycan array binding signal (z-score),Gal3S(b1-3)GlcNAc,2.41
same,glycan array binding signal (z-score),[21],2.38
same,glycan array binding signal (z-score),GalNAc(a1-3)Gal,0.384
same,glycan array binding signal (z-score),GalNAc(b1-3)GlcNAc,-0.115
same,glycan array binding signal (z-score),GalNAc(b1-4)GlcNAc,1.43
same,glycan array binding signal (z-score),GalNAc4S6S(b1-4)GlcNAc,-0.374
same,glycan array binding signal (z-score),[22],-0.597
